This is a sample that favours compounds with a hit; in the whole collection about 4.8% have one here.
SMARCA2 act: SMARCA2 (BRM) function activators, primary screen, cell-based, luminescence, high throughput | MG213 cells, MMTV-luciferase reporter, dexamethasone, overnight | activation, % at 9.1 µM | 370,000 compounds, 1% hits; in the data active means activation above about 7.8%;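 further: 0% = vehicle wells and 100% = reference activator wells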
hcDAF12 agonist: H. contortus DAF-12 nuclear receptor activators, primary screen, cell-based, luminescence, HEK293, lit1-tk-luc reporter; 370,000 compounds, 1.4% hits; HEK293 hcDAF-12 lit1-tk-luc reporter; 0% DMSO, 100% Δ7-dafachronic acid; activation, % at 6.8 µM;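 active means activation above the mean of all tested compounds plus 3 SD, cut at about 5.5% in these data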;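 further: 100% = response to 3 µM Δ7-dafachronic acid high control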
DAX1 inh-1: DAX1 (NR0B1) inhibitors, primary screen, cell-based, HEK293, Gal4-DAX1, luciferase luminescence; Nuclear receptor subfamily 0 group B member 1 (Homo sapiens), P51843; HEK293 Gal4-DAX1 luciferase reporter; inhibition, % at 6.75 µM; 340,000 compounds, 0.99% hits;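 active means inhibition above the mean over all tested compounds plus 3 SD, cut at about 4.2% in these data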;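 further: 0% = DAX1-transfected cells with DMSO and 100% = empty-vector control cells with DMSO; inhibition shows as a rise in luminescence from relieved DAX1 repression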
Target sequence (P51843 207-470 limits assumed): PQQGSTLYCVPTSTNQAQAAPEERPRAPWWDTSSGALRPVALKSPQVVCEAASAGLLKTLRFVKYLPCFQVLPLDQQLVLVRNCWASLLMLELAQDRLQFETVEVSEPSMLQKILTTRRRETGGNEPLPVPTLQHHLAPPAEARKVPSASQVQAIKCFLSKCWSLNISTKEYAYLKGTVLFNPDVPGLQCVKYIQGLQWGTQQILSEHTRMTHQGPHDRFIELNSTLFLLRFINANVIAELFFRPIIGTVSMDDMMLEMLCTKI
ssDAF-12 act: S. stercoralis DAF-12 nuclear receptor activators, primary screen, cell-based, luminescence, HEK293, GRIP1 co-expression, lit1-tk-luc; activation, % at 6.8 µM; 370,000 compounds, 1% hits; Nuclear hormone receptor DAF-12 (Strongyloides stercoralis); HEK293 ssDAF-12/GRIP1 lit1-tk-luc reporter; % of 3 µM dafachronic acid response; AID 652126, 2013;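 active means activation above the mean over all tested compounds plus 3 SD, cut at about 0.9% in these data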;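 further: 0% = DMSO-only wells and 100% = 3 µM delta7-dafachronic acid wells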
DAX1 inh-2: DAX1 (NR0B1) inhibitors on StAR promoter, primary screen, cell-based, luminescence, SF-1 (NR5A1), full-length DAX-1; inhibition, % at 6.8 µM; AID 652010, 2013; HEK293T StAR-luciferase reporter, SF-1/DAX-1 repression relief; 370,000 compounds, 1.1% hits;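 active means inhibition above the mean over all tested compounds plus 3 SD, cut at about 3.6% in these data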;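 further: 0% = DAX-1 cells with DMSO and 100% = cells lacking DAX-1 with DMSO; higher inhibition means more luminescence from relief of DAX-1 repression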
hgDAF-12 ag: H. glycines DAF-12 receptor agonists, primary screen, cell-based, luminescence, HEK293, GAL4 fusion, UAS-luciferase; Nuclear hormone receptor DAF-12 (Heterodera glycines), GAL4 fusion; HEK293 GAL4-hgDAF12 UAS-luciferase reporter, agonist luminescence; normalized to butyrate control; activation, % at 6.8 µM; 370,000 compounds, 1.8% hits; AID 687014, 2013;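 active means activation above a cutoff set at the mean of all screened compounds plus 3 SD, cut at about 10% in these data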;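 further: 0% = DMSO wells and 100% = sodium butyrate wells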
SMARCA2 act conf: SMARCA2 (BRM) function activators, confirmation, cell-based, luminescence, triplicate. MG213 cells, MMTV-luciferase with dexamethasone, overnight; MG213 cells expressing E1A, Rb sequestered; DMSO wells 0%, reference activator 100%. activation, % at 9.1 µM. 3,500 compounds, 30% hits. shares compounds with SMARCA2 act;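 active means activation above its plate's cutoff, the mean activation of tested wells plus 3 SD, cut at about 7.9% in these data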
VP16 Luc act: GAL4-VP16 luciferase reporter activation, counter-screen for SMARCA2 (BRM) activator project, cell-based, pG5luc, luminescence, high throughput. shares compounds with SMARCA2 act. HEK293 GAL4-VP16 pG5luc reporter; scaled: DMSO wells 0%, SAHA wells 100%. activation, % at 9.1 µM. 3,500 compounds, 41% hits. AID 686939, 2013;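 active means activation above the solvent-only control well mean plus 3 SD, averaged across control plates, cut at about 5.2% in these data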
* = called active by the depositor; / = no result given.

SMILES | SMARCA2 act | hcDAF12 agonist | DAX1 inh-1 | ssDAF-12 act | DAX1 inh-2 | hgDAF-12 ag | SMARCA2 act conf | VP16 Luc act
CS(=O)(=O)N(CC(=O)N1CCCCCC1)c1ccc2c(c1)OCCO2 | 8.0* | 3.2 | 0.8 | -1.2 | -0.6 | 0.9 | -3.5 | 0.6
COc1ccc(/C=N\NC(=O)c2nn(C)cc2Cl)cc1CN1CCOCC1 | 10.5* | -0.8 | 0.1 | -1.4 | 0.4 | -0.1 | -2.1 | 2.1
CCOC(=O)c1[nH]cnc1C(=O)Nc1ccncc1 | -0.7 | 1.0 | 0.1 | -1.4 | 0.0 | -0.3 | / | /
CCOC(=O)c1cnc2c(N=Nc3ccccc3)c(N)nn2c1N | 8.3* | 1.3 | 0.2 | 0.9* | 2.0 | 7.2 | 10.8* | 12.5*
O=C1CCCN1CCCn1cnc2c([nH]c3ccc(F)cc32)c1=O | 1.4 | -0.5 | -0.3 | -0.8 | 0.2 | 0.4 | / | /
Cc1ccc(S(=O)(=O)N(C)Cc2ccc(C(=O)N/N=C3\CC(=O)CC(C)(C)C3)cc2)cc1 | 10.4* | -0.5 | 1.6 | -1.3 | -0.4 | -0.2 | -0.7 | 0.4
Cc1nnc(Sc2cc(NCCO)c([N+](=O)[O-])c3nonc23)s1 | 4.9 | -2.1 | -0.6 | -1.9 | -0.5 | -0.5 | / | /
CC(=O)c1cccc(NC(=S)NC(=O)C(C)C)c1 | 8.7* | -1.4 | -0.9 | -1.4 | -0.2 | 2.1 | -1.1 | -0.5
Cc1ccc(C(=O)CSc2nc(C)cc(=O)[nH]2)cc1 | 8.2* | 0.1 | -0.7 | -1.8 | 0.1 | 1.6 | -2.2 | 0.4
O=C(Nc1cc(Br)ccc1O)c1cc(-c2cccs2)on1 | 9.8* | 2.3 | 1.1 | -0.2 | 0.3 | 5.0 | 7.8 | 3.6
COC(=O)c1ccc(COc2ccc(C(C)(C)C)cc2)o1 | 1.3 | 1.0 | 0.9 | -0.9 | 1.2 | 5.2 | / | /
O=C1CSC(=S)N1c1cccc(F)c1 | -1.0 | -0.3 | 1.8 | -1.7 | 0.1 | -1.6 | / | /
CCOC(=O)/C(C#N)=C\c1ccc(OC)c(OC)c1 | 0.2 | -1.9 | 0.0 | -2.3 | 0.7 | -1.1 | / | /
O=C1/C(=C/c2cccnc2)SC(=S)N1CCc1ccccc1 | 8.7* | 2.4 | 0.4 | -0.6 | 0.0 | -1.7 | 0.8 | 1.4
O=C(NCCc1ccccc1)c1ccc(Cl)c([N+](=O)[O-])c1 | 9.9* | 2.2 | 1.2 | -0.5 | 1.8 | 8.9 | 0.9 | 8.6*
C/C(=N/NC(=O)Nc1ccccc1)c1ccc(C)cc1 | 8.7* | -1.6 | 2.2 | -1.2 | -0.2 | -2.1 | 3.5 | -0.1
COc1ccccc1C(=O)NC1CCCCCCC1 | 8.0* | 0.4 | -0.6 | -1.2 | -0.5 | 5.8 | 4.9 | 2.8
COc1ccc(CCN2CC(C(=O)NCCc3ccccc3)CC2=O)cc1OC (stereo unspecified) | 8.7* | 1.6 | 0.1 | -0.6 | 0.8 | 3.1 | 2.7 | 3.2
COCCN(C(=O)c1cc(-c2ccncc2)nc2ccccc12)c1c(N)n(CC(C)C)c(=O)[nH]c1=O | 1.6 | 2.2 | -0.5 | -1.1 | 1.3 | 1.4 | / | /
CCc1cc(=O)oc2cc(OCC(=O)NCCCN3CCOCC3)c(Cl)cc12 | 8.4* | -0.2 | 0.8 | -1.0 | 0.0 | 0.8 | -0.9 | -0.6
CCCn1c(CC)nc([N+](=O)[O-])c1S(=O)(=O)c1ccccc1 | 10.4* | -2.5 | -1.8 | 0.2 | -1.2 | 10.1 | -12.5 | -1.2
CCSc1nc(N2CCOCC2)c2ccccc2n1 | 13.5* | -2.2 | 0.3 | -1.2 | -0.5 | -0.7 | 2.8 | 0.7
Fc1cccc(Cl)c1Cc1noc(/C=C/c2ccccc2)n1 | 1.4 | -0.2 | 1.3 | -1.2 | 1.9 | 4.7 | / | /
CCN(CC)c1c(C)nc2ccc(C(=O)N3CCN(C(=O)c4ccco4)CC3)cn12 | 9.4* | -1.2 | / | -1.2 | 0.5 | 1.2 | -1.3 | -0.4
Cc1nnc(N2C(=O)C(O)=C(C(=O)c3ccco3)C2c2ccc(C(C)C)cc2)s1 (stereo unspecified) | 0.8 | 3.8 | -0.2 | -0.1 | 0.6 | 0.8 | / | /
SMILES | SMARCA2 act | hcDAF12 agonist | DAX1 inh-1 | ssDAF-12 act | DAX1 inh-2 | hgDAF-12 ag | SMARCA2 act conf | VP16 Luc act
O=C(CNCc1ccccc1Cl)Nc1ccc2c(c1)OCCO2 | 13.3* | 0.3 | 2.0 | -1.3 | 3.3 | 12.0* | 12.7* | 6.9*
Cc1ccc(C2CC(=O)C=C(Nc3ccc(Cl)cc3)C2)cc1 (stereo unspecified) | 9.9* | -1.1 | 0.8 | -1.2 | -0.1 | -1.3 | -6.2 | 1.7
Cn1nnnc1SCc1nnc(-c2ccc(F)cc2)o1 | 2.0 | 0.3 | 1.3 | -0.7 | -0.1 | 2.4 | / | /
Cc1cccc2nc(CSc3nnc4ccccn34)cn12 | 8.4* | 5.8* | 1.9 | 0.2 | 3.5 | 12.0* | 9.9* | 11.8*
Cn1c(/C=C/c2ccccc2)nc2ccccc2c1=O | 1.1 | 5.1 | 0.8 | -0.4 | 0.3 | 6.2 | / | /
Cc1cc(OCc2nc(-c3ccc(NC(=O)c4cccnc4)cc3)no2)ccc1Cl | -2.9 | -0.8 | 1.4 | -0.8 | -0.2 | 1.1 | / | /
CC1CN(C(=O)c2ccc(Oc3ccccc3)cc2)CC(C)O1 (stereo unspecified) | -4.6 | -1.3 | -1.0 | -1.9 | -0.8 | -1.5 | / | /
CCc1cc(C(=O)N2CCCC(Nc3ccc(F)c(F)c3)C2)n(C)n1 (stereo unspecified) | 0.0 | -1.1 | 0.0 | -0.7 | -1.2 | -0.9 | / | /
COc1ccc(C2NC(=O)NC(C)=C2C(=O)OCc2ccccc2)cc1 (stereo unspecified) | 13.6* | 3.8 | -1.3 | 0.5 | 1.2 | 9.2 | 4.3 | 0.6
CCCCCOC(=O)NCC(O)c1ccccc1 (stereo unspecified) | 12.9* | 2.5 | 1.3 | 0.5 | 1.5 | 8.9 | 7.8 | 11.3*
Cc1nc(-c2ccccc2)nc2[nH]c(=O)n(-c3ccccc3)c(=O)c12 | 10.7* | -0.5 | -0.4 | -1.4 | 0.1 | 1.1 | 3.5 | 6.3*
Cn1cnc([N+](=O)[O-])c1Sc1ncn[nH]1 | 8.3* | 0.4 | -1.2 | -1.3 | 0.7 | 0.8 | 0.8 | 0.2
Cc1ccc(/C=N/n2nnnc2N)o1 | -4.2 | -1.1 | -0.3 | -1.2 | -0.1 | -0.6 | / | /
